These results are taken from PubChem BioAssay (NCATS).

Each structure is given as a SMILES string. Results filed as inconclusive are left out. The source made the active and inactive calls. Calls come from the whole dose curve; as a rule, active = well fitted inhibition curve with a large enough effect; inconclusive = small, poorly fitted or top-dose-only effect; inactive = flat fitted curve, though single readings scatter.

Holding throughout (test): qHTS profiling for inhibitors of Plasmodium falciparum proliferation (AID 504749); note: nearly all actives have a fitted effect of over 60% in size
What all share (conditions): P. falciparum in erythrocytes, SYBR Green DNA, 72 h; series mostly up to 28.7 µM
A general note: Quantitative high-throughput screening tests each substance at several concentrations.

One assay concerns SC27B. An outline of the steps: (§1)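 Fluorescence of SYBR Green-bound parasite DNA, read at 485/535 nm, served as the growth measure. Infected erythrocytes were cultured with compound 72 h; artemisinin (0.29 uM) and DMSO wells defined the normalization range.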
For a further assay, the system named is TAB109. An outline of the steps:
as §1

A further assay has as its system TAB113. The procedure, abridged:
as §1

The test system of a further assay is TAB165. The procedure, abridged:
as §1

Another assay concerns W2. An outline of the steps:
as §1
Potency is the fitted concentration of half-maximal effect.

As to `O=C(O)CN(CCN(CC(=O)O)CC(=O)O)CC(=O)O`, the Potency entry with SC27B, with TAB109, in the assay on TAB113, in the assay on TAB165 and with W2 was “inactive” each time.

As for `NC1C2CN(c3nc4c(cc3F)c(=O)c(C(=O)O)cn4-c3ccc(F)cc3F)CC12` (stereo not given), the Potency in the assay on W2 is 6.75 µM (active).

In the case of `C[C@H]1C[C@H]2[C@@H]3CCC4=CC(=O)C=C[C@]4(C)[C@@]3(F)[C@@H](O)C[C@]2(C)[C@@]1(O)C(=O)CO`, the Potency result in the assay on SC27B, in the assay on TAB109, with TAB113, with TAB165 and with W2 was “inactive” throughout.

Consider `CCCC(=O)Nc1ncnc2c1ncn2C1OC2COP(=O)(O)OC2C1OC(=O)CCC` (stereo not given), for which the Potency result in the assay with SC27B, in the assay with TAB109, in the assay with TAB113, in the assay on TAB165 and in the assay on W2 was “inactive” throughout.

With `CCNC(=O)[C@@H]1CCCN1C(=O)[C@H](CCCN=C(N)N)NC(=O)[C@H](CC(C)C)NC(=O)[C@@H](Cc1c[nH]c2ccccc12)NC(=O)[C@H](Cc1ccc(O)cc1)NC(=O)[C@H](CO)NC(=O)[C@H](Cc1c[nH]c2ccccc12)NC(=O)[C@H](Cc1cnc[nH]1)NC(=O)[C@@H]1CCC(=O)N1`, the Potency with SC27B is 6.31 µM (active); with TAB109 it was 4.47 µM (active); with TAB113, 8.91 µM (active); in the assay on TAB165, 3.16 µM (active); in the assay on W2 it was 0.849 µM (active).

For the molecule `CC1=C(/C=C/C(C)=C/C=C/C(C)=C/C=C/C=C(C)/C=C/C=C(C)/C=C/C2=C(C)C(=O)CCC2(C)C)C(C)(C)CCC1=O`, the Potency entry in the assay with SC27B, in the assay on TAB109, in the assay on TAB113, in the assay on TAB165 and with W2 was “inactive” in each case.

As for `O=S(=O)(O)c1ccc2c(N=Nc3ccc(S(=O)(=O)O)c4ccccc34)c(O)c(S(=O)(=O)O)cc2c1`, the Potency result with SC27B, with TAB109, with TAB113, in the assay with TAB165 and in the assay on W2 was “inactive” each time.

On to `CCCCCCCCCCCCCCCC(=O)OCC(COC(=O)CCCCCCCCCCCCCCC)OC(=O)CCCCCCCCCCCCCCC`, for which the Potency entry in the assay with SC27B, with TAB113, in the assay on TAB165 and in the assay with W2 was “inactive” each time.
